Screening results as filed in PubChem.
Shown are actives, neighbours in structure and some others; about 3.2% of the full set was active somewhere.
CHT allo act – CHT positive allosteric modulators, primary screen, cell-based, membrane potential dye, choline EC20 | CHT-expressing cells; active compounds read high; LV-AA mutant CHT in HEK293 cells | B-score at 10 µM | 310,000 tested, 0.49% active;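 active = initial fluorescence not abnormally high and integrated response B-score, plate-corrected, over 3 SD above library mean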
ANO1 block – TMEM16A chloride channel inhibitors, primary screen, cell-based, HTS; normalized B-score (activity score, 25-100; higher = stronger inhibition) at 10 µM; Anoctamin-1 (Mus musculus), Q8BHY3; HEK293 TMEM16A/YFP iodide influx fluorescence, ionomycin; 310,000 tested, 1.2% active;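 active = ratio plate-corrected score three or more library SD toward inhibition, starting fluorescence score within five deviations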;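 also: score derived from kinetic fluorescence span divided by baseline fluorescence per well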
HDAC3 inhib – HDAC3 deacetylase inhibitors, primary screen, biochemical, fluorescence, cell-free homogeneous | inhibition, % at 8.3 µM | AID 2718, 2010 | recombinant HDAC3, fluorogenic peptide/trypsin coupled | 320,000 tested, 0.15% active; in the data active = inhibition above about 26%, passing the limit was not always enough
PHOSPHO1 block – PubChem AID 1565. Phosphoethanolamine/phosphocholine phosphatase (Homo sapiens), Q8TCT1. recombinant PHOSPHO1, absorbance phosphatase assay. inhibition, % at 13.3 µM. 290,000 tested, 1.1% active; in the data active = inhibition above about 60%
CHT inh – inhibitors of human choline transporter CHT | AID 488975, 2010 | 310,000 tested, 0.86% active | B-score at 10 µM | CHT-expressing cells, membrane potential dye, choline response; active compounds read low;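 active = B-score over 3 SD under the library average, and starting fluorescence ratio not unusually high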;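 also: choline stimulus applied at its EC90 after an EC20 pre-addition; B-score computed on integrated fluorescence ratio after choline addition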
ANO1 activ – TMEM16A chloride channel activators or potentiators, primary screen, cell-based, HTS; Anoctamin-1 (Mus musculus), Q8BHY3; HEK293 TMEM16A/YFP-H148Q/I152L, iodide quench fluorescence; active compounds read low; B-score at 10 µM; 340,000 tested, 0.3% active;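 active = fluorescence-ratio B-score plate-corrected deviation score at least 3 library SD below zero, with starting fluorescence score within 5 deviations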;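 also: channel opened by trigger with iodide after compound preincubation; score built on the fluorescence ratio of max minus min over baseline; more negative score means more quench and so TMEM16A activation or potentiation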
TMEM16A reconf – TMEM16A chloride channel inhibitors, confirmation, cell-based, re-confirmation; 2,300 tested, 39% active; HEK293 TMEM16A/YFP-H148Q, iodide quench fluorescence; ionomycin added to raise cell calcium; inhibition, % at 10 µM; shares compounds with ANO1 block;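 active = mean duplicate percent inhibition, scaled so buffer wells are 0 and the reference blocker 100, over three buffer SD above buffer mean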
HEK293 Ca mobil – calcium mobilization in TMEM16A/YFP HEK293 cells, confirmation, counter-screen for TMEM16A inhibitor project; shares compounds with ANO1 block; Fluo4 calcium mobilization; calcium response (% of ionomycin), % at 10 µM; 2,300 tested, 2% active; AID 652231, 2013;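 active = duplicate-averaged calcium signal over 20% of the ionomycin maximum, relative to buffer baseline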;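 also: each well's signal is peak minus trough fluorescence divided by its pre-addition baseline; 0% = buffer wells and 100% = ionomycin wells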
YFP-HEK293 quench – iodide YFP quench changes in parental YFP-HEK293, counter-screen for TMEM16A inhibitor project, cell-based; shares compounds with ANO1 block; ionomycin; YFP ratio F(max-min)/F0 at 10 µM; 2,300 tested, under 10 active; AID 652233, 2013;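 active = yellow fluorescent protein signal ratio exceeding the buffer control mean by over 5 SD of those controls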;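 also: ratio is mean of duplicate wells from kinetic YFP trace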
ClC-1 inh – ClC-1 chloride channel inhibition, selectivity assay for TMEM16A inhibitor project, cell-based, voltage-dependent ClC-1; ratio percent, % at 10 µM; 2,300 tested, under 10 active; shares compounds with ANO1 block; AID 652236, 2013; CHO ClC-1-YFP, iodide influx fluorescence quench; iodide control reads 0, buffer control 100;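 active = duplicate-mean ratio percent above the mean of iodide-only control wells, which defines zero, plus 5 of their SD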;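 also: higher percent means stronger block of ClC-1 iodide influx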
Target sequence (P35524 whole entry, looked up): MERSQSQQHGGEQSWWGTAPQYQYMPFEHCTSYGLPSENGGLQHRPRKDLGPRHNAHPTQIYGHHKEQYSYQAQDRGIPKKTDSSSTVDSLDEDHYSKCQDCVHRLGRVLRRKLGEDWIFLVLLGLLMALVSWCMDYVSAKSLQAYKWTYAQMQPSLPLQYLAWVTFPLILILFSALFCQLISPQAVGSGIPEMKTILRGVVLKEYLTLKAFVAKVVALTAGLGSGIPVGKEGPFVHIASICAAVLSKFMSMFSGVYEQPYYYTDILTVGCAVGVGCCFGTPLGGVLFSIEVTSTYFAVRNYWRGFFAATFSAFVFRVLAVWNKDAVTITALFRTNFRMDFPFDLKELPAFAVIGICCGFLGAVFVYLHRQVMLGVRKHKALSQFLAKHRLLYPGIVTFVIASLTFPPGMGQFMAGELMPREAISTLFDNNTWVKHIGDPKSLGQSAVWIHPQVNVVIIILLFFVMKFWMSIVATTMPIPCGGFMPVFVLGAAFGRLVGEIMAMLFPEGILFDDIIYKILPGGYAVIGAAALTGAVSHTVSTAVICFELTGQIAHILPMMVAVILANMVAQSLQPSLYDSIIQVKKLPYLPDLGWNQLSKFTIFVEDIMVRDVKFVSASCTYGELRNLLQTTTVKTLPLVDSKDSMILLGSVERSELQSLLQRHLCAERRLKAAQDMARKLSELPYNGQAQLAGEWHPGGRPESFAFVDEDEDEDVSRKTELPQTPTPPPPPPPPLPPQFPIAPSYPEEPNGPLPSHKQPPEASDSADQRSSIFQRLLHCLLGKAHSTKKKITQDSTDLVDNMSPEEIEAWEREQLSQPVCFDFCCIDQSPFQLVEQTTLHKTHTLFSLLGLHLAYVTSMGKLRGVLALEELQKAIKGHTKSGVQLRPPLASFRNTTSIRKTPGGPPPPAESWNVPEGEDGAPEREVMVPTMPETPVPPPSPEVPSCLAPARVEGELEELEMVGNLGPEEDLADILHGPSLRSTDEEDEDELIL
The depositor's hits bear a star; i = inactive; · = no result shown; ! = not active in a repeat.

SMILES | CHT allo act | ANO1 block | HDAC3 inhib | PHOSPHO1 block | CHT inh | ANO1 activ | TMEM16A reconf | HEK293 Ca mobil | YFP-HEK293 quench | ClC-1 inh
COC(=O)C1=C[C@@H](C(=O)OC)[C@@H]2C3=C(C(=O)C2(C)C)[C@H](C)n2c(=O)n(-c4ccccc4)c(=O)n2[C@@H]3C1 | i | i | -10 | · | i | i | · | · | · | ·
C[C@H](CO)N1C[C@H](C)[C@@H](CN(C)C(=O)Nc2ccccc2)Oc2ccc(NS(=O)(=O)c3ccc(F)cc3)cc2C1=O | · | · | 1 | · | · | i | · | · | · | ·
Cc1c(NC(=O)C(C)Sc2ccccc2)c(=O)n(-c2ccccc2)n1C (centres undefined) | i | i | 0 | -4 | i | i | i | i | -0.82 | -8
COc1ccc(Cn2cccc(NC(=O)Nc3ccc(F)cc3)c2=O)cc1 | i | i | -8 | 26 | i | i | · | · | · | ·
COc1ccc(C(=O)Nc2ncc(C)s2)cc1S(=O)(=O)N1CCOCC1 | · | · | 3 | · | · | i | · | · | · | ·
COc1cc(C(=O)OCC(=O)NC(=O)c2cccn2C)ccc1OC(F)F | i | i | -1 | 30 | i | i | · | · | · | ·
O=C(NCc1ccncc1)c1nc(-c2ccc(C(F)(F)F)cc2)no1 | i | 25* | 0 | 42 | i | i | 18%* | i | -0.83 | -1
CC1=C(C(=O)OC(C)C)C(c2cccs2)N2C(=O)C(C)SC2=N1 (centres undefined) | i | i | -6 | 12 | i | i | · | · | · | ·
CCN(CC)S(=O)(=O)c1cccc(C(=O)Nc2nc3cc4c(cc3s2)OCCO4)c1 | i | 100* | 15 | -13 | i | i | 20%* | i | -0.5 | -5
O=C(Nc1nnc(-c2cccs2)o1)c1cccc(C(F)(F)F)c1 | i | 25* | 3 | 1 | i | i | i | 26%* | -0.87 | -22
N#CC(C#N)=Cc1ccc(NC(=O)c2ccc(Br)cc2)cc1 | i | i | 7 | 5 | i | i | · | · | · | ·
O=C(Nc1nc2cc3c(cc2s1)OCCO3)c1cccc(N2C(=O)CCC2=O)c1 | i | i | -1 | 40 | i | i | · | · | · | ·
S=C(NCCc1ccccc1)Nc1ccc(N2CCCCC2)cc1 | i | i | 2 | 28 | i | · | i | i | -1 | -6
O=C1OC(c2ccccc2)=N/C1=C/c1cccc(OC(=O)c2cccs2)c1 | i | 25* | -7 | · | i | i | i | i | -1.1 | -8
O=C(CSc1ncccn1)N1CCN(C(=O)CSc2ncccn2)CC1 | i | i | -3 | -13 | i | i | · | · | · | ·
O=C(Nn1c(-c2ccc(Br)cc2)nc2ccccc2c1=O)c1ccc([N+](=O)[O-])cc1 | i | 25* | -1 | -15 | i | i | i | i | -1.1 | -8
O=S(=O)(c1ccccc1)N1CCN=C1SCc1ccc(Cl)cc1 | i | 25* | 2 | 6 | i | i | i | i | -0.89 | -11
COc1ccccc1CC(=O)Nc1nc(-c2ccc(F)c(F)c2)cs1 | i | i | 5 | 28 | i | i | · | · | · | ·
CC(=O)c1c(COC(=O)c2cccc(C)c2)nc2ccccc2[n+]1[O-] | i | i | -9 | 20 | i | i | · | · | · | ·
CCc1ccccc1NC(=O)CCS(=O)(=O)c1ccc(Br)cc1 | i | i | -8 | 14 | i | i | i | i | -0.97 | -6
CC1CCN(S(=O)(=O)c2cn(C)c(=O)n(C)c2=O)CC1 | i | i | 1 | 2 | i | i | · | · | · | ·
C1CCC(C(CC2CCCCN2)C2CCCCC2)CC1 (centres undefined) | i | 25*! | 0 | -6 | i | i | i | i | -1.1 | -10
CCN(CC)C(=O)c1sc2nc(-c3cccs3)cc(-c3cccs3)c2c1N | i | i | · | 8 | i | i | i | i | -0.6 | 24
COc1ccccc1-c1nc(C#N)c(N2CCN(Cc3ccccc3)CC2)o1 | i | i | -3 | -29 | i | i | · | · | · | ·
Cc1ccc(NS(=O)(=O)c2cccc(C(=O)Nc3cc(C)on3)c2)cc1 | i | 25* | 2 | 1 | i | -5.3* | i | i | -1.1 | -12
SMILES | CHT allo act | ANO1 block | HDAC3 inhib | PHOSPHO1 block | CHT inh | ANO1 activ | TMEM16A reconf | HEK293 Ca mobil | YFP-HEK293 quench | ClC-1 inh
c1coc(CNc2nc3nonc3nc2NCc2ccco2)c1 | i | 25* | 4 | 25 | i | i | i | i | -0.89 | -12
Cc1ccsc1C(=O)OCc1csc(-c2ccccc2)n1 | i | 100* | -1 | 20 | i | i | 16%* | i | -1.1 | -4
COCCCNC(=O)/C(C#N)=C/c1c(N2CCN(c3ccc(OC)cc3)CC2)nc2c(C)cccn2c1=O | i | i | -6 | 16 | i | i | · | · | · | ·
OC(COC(c1ccccc1)c1ccccc1)CN1CCN(c2cccc(Cl)c2)CC1 (centres undefined) | i | 25* | 0 | -100 | i | i | i | i | -0.9 | -10
CC[C@H](C)Cc1cn([C@@H](CCCCN)C(=O)NCCCCCCCCCCC(=O)N2CCNCC2)nn1 | i | i | 0 | · | i | i | · | · | · | ·
Cc1ccc(-c2nc3ccc(C(=O)O)cc3nc2-c2ccc(C)cc2)cc1 | i | 25* | 2 | -45 | i | i | i | i | -1.1 | -18
CCn1cc(C(=O)NCc2ccccn2)c(=O)c2cc(F)c(N3CCN(C)CC3)cc21 | i | i | -36 | 11 | i | i | i | i | -1.2 | 0
Cc1noc(C)c1COC(=O)c1cc(=O)[nH]c2ccccc12 | i | i | -1 | 11 | i | i | · | · | · | ·
O=C(NCc1ccco1)C(c1ccccc1F)N(CC1CCCO1)C(=O)Cn1nnc2ccccc21 (centres undefined) | i | i | -5 | -52 | i | i | · | · | · | ·
Nc1nc(SCC(=O)N2CCc3ccccc3C2)[nH]c(=O)c1-c1ccccc1 | i | i | -2 | 46 | i | i | i | i | -1 | -15
